# Assay outcomes: PubChem BioAssay, National Center for Advancing Translational Sciences (NCATS)
# FEN1 inhibitor: human FEN1 inhibition; Potency, µM (top dose mostly 114 µM), without a hit: top-dose activity change, negative = inhibition, most hits filed as inhibitors; AID 588795; P39748; hit rate 0.35% among 390,000; Recombinant FEN1 flap cleavage, fluorescence, 15 min; further: on the % scale 0 is the no-effect control and ±100 the full control effect; nearly all actives have a fitted effect of over 65% in size
# Target sequence (P39748 whole entry, looked up): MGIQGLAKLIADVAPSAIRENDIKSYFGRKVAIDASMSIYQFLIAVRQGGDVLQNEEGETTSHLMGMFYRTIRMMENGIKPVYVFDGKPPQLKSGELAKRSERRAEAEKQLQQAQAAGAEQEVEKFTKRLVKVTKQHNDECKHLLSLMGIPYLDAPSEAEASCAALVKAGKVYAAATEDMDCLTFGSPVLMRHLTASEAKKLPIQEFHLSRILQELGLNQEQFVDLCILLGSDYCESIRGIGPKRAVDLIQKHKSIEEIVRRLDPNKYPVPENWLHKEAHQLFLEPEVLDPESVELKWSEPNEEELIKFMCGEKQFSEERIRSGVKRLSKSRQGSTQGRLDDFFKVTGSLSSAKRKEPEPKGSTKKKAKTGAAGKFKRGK
#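 Compounds are tested as a concentration series against 10 nM FEN1; after a 15 min room-temperature preincubation, 50 nM substrate starts cleavage, with plate reads at 0 and 15 min. Normalized responses are fitted by a Hill equation.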
# POLI inh: blocks human DNA polymerase iota activity. Q9UNA4. Pol iota fluorescent replication assay, 10 min. Potency, µM (titrated, usually from 115 µM), inactives show top-dose activity, negative = inhibition, actives largely listed as inhibitors. hit rate 1% among 390,000
#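 Pol iota at 10 nM preincubated 15 min with compounds at room temperature; reaction started with fluorescent substrate, 50 nM final. Fluorescence read kinetically at 0 and 10 min; buffer-only wells as negative control.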
# POLK inh: DNA polymerase kappa (human) inhibition; Q9UBT6; purified Pol kappa, fluorescent DNA synthesis assay, 10 min; Potency, µM (doses to about 107 µM), for the others: at the highest dose activity, negative = inhibition, hits mostly inhibitors; hit rate 0.53% among 400,000; AID 588579; further: on the % scale 0 is the no-effect control and ±100 the full control effect
#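 50 nM final substrate added after 15 min RT preincubation of 10 nM Pol kappa with compound; fluorescence read at 0 and 10 min.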
# POLB inh: DNA polymerase beta (human) inhibition. P06746. Pol beta primer extension/strand displacement, fluorescence kinetic. hit rate 1.3% among 340,000. Potency, µM (doses to about 114 µM), for the others: top-dose activity change, negative = inhibition, hits mostly inhibitors; further: on the % scale 0 is the no-effect control and ±100 the full control effect
#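 Homogeneous kinetic assay of primer extension and strand displacement by 10 nM Pol beta, preincubated 15 min at room temperature with compound before 50 nM substrate (final) was added. Read at 0 and 10 min; four-parameter Hill fit.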
# WRN inhibitor: blocks human WRN helicase; Q14191; WRN helicase unwinding, fluorescent forked duplex, kinetic; Potency, µM (doses to about 114 µM), without a hit: top-dose activity change, negative = inhibition, hits mostly inhibitors; hit rate 0.46% among 360,000; AID 651768; further: on the % scale 0 is the no-effect control and ±100 the full control effect; nearly all actives have a fitted effect of over 55% in size
#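 Fluorescence dequenching readout, ex 525 nm/em 598 nm, kinetic mode: forked duplex DNA (100 nM final) with adjacent fluorophore and quencher unwound by WRN (20 nM final) with 2 mM ATP. Compound preincubation 15 min, room temperature.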
# POLH inh: DNA polymerase eta (human) inhibition; hit rate 1.2% among 390,000; recombinant Pol eta, fluorescent DNA replication assay; Q9Y253; Potency, µM (highest dose often 114 µM), without a hit: top-dose activity change, negative = inhibition, usual class: inhibitors; further: on the % scale 0 is the no-effect control and ±100 the full control effect
#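 Fluorescent replication assay: 50 nM final substrate added after a 15 min room-temperature compound preincubation with 10 nM enzyme. Signal taken at 0 min and again at 10 min.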
# * hit, by the source's call; ? = inconclusive; . = not tested or not shown; ! = a repeat was not active; [ ] = dose if it differs, or a comment. Rows were chosen to be rich in hits. Some 2.4% of all compounds tested hit in one or more screens of this group. The call rests on the fitted dose curve; in most records, active means well fitted curve in the direction sought with a large enough effect; inconclusive means small, poorly fitted or top-dose-only effect, or another doubt; inactive means no such curve, though single readings can be large; an effect the other way counts as inactive or inconclusive. Potency means the concentration at half of the fitted maximal effect.
SMILES,FEN1 inhibitor,POLI inh,POLK inh,POLB inh,WRN inhibitor,POLH inh
CCc1ccc(NC(=O)CSc2nnc(-c3ccccc3)n2C)cc1,-2%,-3%,-7%,.,.,.
CN1C(=O)/C(=N\OC(=O)c2cccc3ccccc23)c2ccccc21,-3%,32µM*,-6%,46%,57%[57.1 µM],1%
N#C/C(=C/c1cccn1-c1cccc(C(=O)O)c1)c1ccc(F)cc1,15%,25µM*,?,32µM*,-2%[11.6 µM],25µM*
Cc1ccc(S(=O)(=O)N(C)C)cc1NC(=O)c1cc(-c2ccco2)nc2ccccc12,10%,20µM*,?,-1%,?,?
Cc1ccc(NC(=O)CSc2nc3c(c(=O)[nH]2)CCC3)cc1Cl,-13%,15%,-13%,-2%,.,.
O=C1S/C(=C\C=C\c2ccco2)C(=O)N1c1ccc(O)cc1,-14%,32µM*,?,7.9µM*,?,?
Cc1ccc(C2C=C(c3ccc(Cl)cc3)Nc3nc(NC(=O)c4ccco4)nn32)cc1 (stereo not drawn),7%,-19%,-19%,?,.,-11%
[O]=[Bi][O]C(=O)[O][Bi]=[O],.,.,1%[60.1 µM],.,.,.
Clc1ccc(N=c2ssnc2Cl)cc1,0%,?,-4%,16%,79µM*,-16%
Cc1ccc(NC(=O)CCn2cnc3cc(C)c(C)cc32)cc1,7%,24%,13%,-6%,6%,-16%
Cc1ccc(-n2c(Cc3cccn3C)nnc2SCC(=O)NCc2ccc3c(c2)OCO3)cc1,-4%,?,-36%,8.9µM*,-4%[11.6 µM],-6%
NC(=O)c1cc[n+](CC2=C(C(=O)O)N3C(=O)[C@@H](NC(=O)[C@H](c4ccccc4)S(=O)(=O)[O-])[C@@H]3SC2)cc1,.,.,4.2µM*,.,.,.
Cc1cccc2cc(-c3nc4ccc(C(=O)O)cc4[nH]3)c(=O)oc12,-23%,?,?,?,-3%,22µM*
Cc1ccc(NC(=O)CS(=O)CC(=O)Nc2ccc3c(c2)OCO3)cc1Cl (stereo not drawn),-13%,?,-29%,50µM*,-10%,?
CCOC(=O)c1cc2c(=O)n3ccccc3nc2n(Cc2ccco2)c1=NC(=O)c1cccc(Br)c1,?,40µM*,2%[60.1 µM],22µM*,.,1%
O=C(CCl)N(c1ccc(Cl)cc1)c1c[nH]c2ccccc12,-19%,?,-23%,-11%,-16%[11.6 µM],?
O=C(CSc1nnc(Nc2ccccc2F)s1)NCc1ccco1,-8%,?,?,40µM*,?,14µM*
CCC(C)Nc1ccc(NC(C)CC)cc1 (stereo not drawn),-15%,4%,2.5µM*!,.,-1%,-12%
N#Cc1ccc2c(c1)C[C@]1(c3ccsc3)Oc3c(c(=O)oc4ccccc34)C2O1,.,.,.,2.8µM*,.,.
O=C(/C=C/c1ccco1)N1CCN(S(=O)(=O)c2cccs2)CC1,-2%,40µM*,-13%,50µM*,-1%[11.6 µM],?
COc1cccc2c1C(=O)c1c(O)c3c(c(O)c1C2=O)C[C@@](O)(C(=O)CO)C[C@@H]3O[C@H]1C[C@H](N)[C@@H](O)[C@H](C)O1,?,40µM*,?,.,56µM*,?
Cc1ccc2nc(Cl)c(C3CC(c4ccco4)=NN3C(=O)CCCC(=O)O)cc2c1 (stereo not drawn),-13%,16µM*,35µM*,-4%,-20%,?
O=C(Cn1cc(SCc2ccc(F)cc2)c2ccccc21)N1CCCCC1,2%,5%,-15%,-3%,.,-16%
Cc1ccc(-n2nc3c(=O)n(CC(=O)NCc4cccs4)nc(C)c3c2C)cc1,20%,24%,-1%,50%,-1%,-11%
CCn1c(SC(C)C(=O)NCc2ccco2)nnc1-c1ccccc1 (stereo not drawn),?,?,-99%,.,.,.
